Measured values from PubChem BioAssay AID1159580 (chemical genetic matrix, 2015).
In all, about 5,500 compounds went through this assay and about 2,000 (36%) were called active. Not shown: some 18% with an inconclusive outcome. The list shows a part of the results. Unmarked numbers belong to inactive results. No stated cut-off is given here; in the data, active means normalized growth mostly below about 0.91 (no sharp cut-off); inconclusive means no clear call, values can overlap the other calls; inactive means mostly above about 0.92.

Assay: chemical genetic growth profiling, strain panel (AID 1159580);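 further: tested at 20 µM; growth read once vehicle control cultures reached saturation at 30 °C; 1 = growth at the plate median or of vehicle wells; lower values mean less growth of the strain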
Settings: S. cerevisiae deletion strains, growth OD

With `COc1ccc(NNC(=O)c2sc3ccccc3c2Cl)cc1` the normalized growth (locus YAR019C, strain CDC15, hits give low values) was 0.921, the normalized growth (locus YBL105C, strain PKC1, hits give low values) was 0.927 and the normalized growth (locus YBR135W, strain CKS1, hits give low values) was 0.915. The normalized growth (locus YBR136W, strain MEC1, hits give low values) was 0.922, the normalized growth (locus YBR160W, strain CDC28, hits give low values) was 0.927 and the normalized growth (locus YDL017W, strain CDC7, hits give low values) was 0.936. It also gave a normalized growth (locus YDL028C, strain MPS1, hits give low values) of 0.929, a normalized growth (locus YDL101C, strain DUN1, hits give low values) of 0.954 and a normalized growth (locus YDL108W, strain KIN28, hits give low values) of 0.93. The normalized growth (locus YDL132W, strain cdc53, hits give low values) was 0.959, the normalized growth (locus YDL214C, strain PRR2, hits give low values) was 0.692 (active) and the normalized growth (locus YDR052C, strain DBF4, hits give low values) was 0.935. It also gave a normalized growth (locus YDR054C, strain cdc34, hits give low values) of 0.923, a normalized growth (locus YDR226W, strain ADK1, hits give low values) of 0.938 and a normalized growth (locus YDR477W, strain SNF1, hits give low values) of 0.694. The normalized growth (locus YER123W, strain YCK3, hits give low values) was 0.287 (active), the normalized growth (locus YER133W, strain GLC7, hits give low values) was 0.663 (active) and the normalized growth (locus YFL009W, strain cdc4, hits give low values) was 0.941. For the same molecule, the normalized growth (locus YFL029C, strain CAK1, hits give low values) was 0.92, the normalized growth (locus YFR003C, strain YPI1, hits give low values) was 0.93 and the normalized growth (locus YFR019W, strain FAB1, hits give low values) was 0.37 (active). For the same molecule, the normalized growth (locus YFR028C, strain CDC14, hits give low values) was 0.92, the normalized growth (locus YGR040W, strain KSS1, hits give low values) was 0.681 (active) and the normalized growth (locus YGR052W, strain FMP48, hits give low values) was 0.558 (active). The normalized growth (locus YGR092W, strain DBF2, hits give low values) was 0.117 (active), the normalized growth (locus YHR030C, strain SLT2, hits give low values) was 0.302 (active) and the normalized growth (locus YHR079C, strain IRE1, hits give low values) was 0.502 (active). It also gave a normalized growth (locus YHR082C, strain KSP1, hits give low values) of 0.656, a normalized growth (locus YHR205W, strain SCH9, hits give low values) of 0.612 and a normalized growth (locus YIL147C, strain SLN1, hits give low values) of 0.924. The normalized growth (locus YJL095W, strain BCK1, hits give low values) was 0.341 (active), the normalized growth (locus YJL128C, strain PBS2, hits give low values) was 0.878 and the normalized growth (locus YJL157C, strain FAR1, hits give low values) was 0.544 (active). The normalized growth (locus YJR016C, strain ILV3, hits give low values) was 0.903, the normalized growth (locus YJR066W, strain TOR1 (second series), hits give low values) was 0.243 (active) and the normalized growth (locus YJR066W, strain TOR1, hits give low values) was 0.579. The normalized growth (locus YKL048C, strain ELM1, hits give low values) was 0.658 (active), the normalized growth (locus YKL067W, strain YNK1, hits give low values) was 0.587 (active) and the normalized growth (locus YKL101W, strain HSL1, hits give low values) was 0.657 (active). The normalized growth (locus YKL193C, strain SDS22, hits give low values) was 0.923, the normalized growth (locus YKL203C, strain TOR2, hits give low values) was 0.686 (active) and the normalized growth (locus YLR113W, strain HOG1, hits give low values) was 0.293 (active). For the same molecule, the normalized growth (locus YLR133W, strain CKI1, hits give low values) was 0.627 (active), the normalized growth (locus YLR403W, strain SFP1, hits give low values) was 0.563 (active) and the normalized growth (locus YML070W, strain DAK1, hits give low values) was 0.419 (active). The normalized growth (locus YMR001C, strain CDC5, hits give low values) was 0.925, the normalized growth (locus YMR205C, strain PFK2 (second series), hits give low values) was 0.659 (active) and the normalized growth (locus YMR277W, strain FCP1, hits give low values) was 0.926. For the same molecule, the normalized growth (locus YNL006W, strain LST8, hits give low values) was 0.914, the normalized growth (locus YNL020C, strain ARK1, hits give low values) was 0.643 (active) and the normalized growth (locus YNL161W, strain CBK1, hits give low values) was 0.918. For the same molecule, the normalized growth (locus YNL183C, strain NPR1, hits give low values) was 0.595, the normalized growth (locus YNL207W, strain RIO2, hits give low values) was 0.948 and the normalized growth (locus YNL222W, strain SSU72, hits give low values) was 0.906. The normalized growth (locus YNL307C, strain MCK1 (second series), hits give low values) was 0.262 (active), the normalized growth (locus YOL078W, strain AVO1, hits give low values) was 0.913 and the normalized growth (locus YOL136C, strain PFK27, hits give low values) was 0.433 (active). For the same molecule, the normalized growth (locus YOR061W, strain CKA2, hits give low values) was 0.299 (active), the normalized growth (locus YOR119C, strain RIO1, hits give low values) was 0.604 (active) and the normalized growth (locus YOR231W, strain MKK1, hits give low values) was 0.507 (active). For the same molecule, the normalized growth (locus YOR329C, strain SCD5, hits give low values) was 0.927, the normalized growth (locus YPL031C, strain PHO85, hits give low values) was 0.657 (active) and the normalized growth (locus YPL153C, strain RAD53, hits give low values) was 0.525 (active). The normalized growth (locus YPL204W, strain HRR25, hits give low values) was 0.576 (active), the normalized growth (locus YPL209C, strain IPL1, hits give low values) was 0.918 and the normalized growth (locus YPL256C, strain CLN2, hits give low values) was 0.441 (active). For the same molecule, the normalized growth (locus YPR025C, strain CCL1, hits give low values) was 0.929, the normalized growth (locus YPR106W, strain ISR1, hits give low values) was 0.907 and the normalized growth (locus YPR111W, strain DBF20, hits give low values) was 0.918. The normalized growth (strain NNK1, hits give low values) was 0.908 and the normalized growth (strain TSCII, hits give low values) was 0.923.
